Values joined by “and” are separate entries in the source; they are usually repeats but may differ in a detail not shown here. Identical values can stand only once. Among all 16,000 compounds or so, about 5,800 (36%) were called active. Another 23% or so got no clear call; they are omitted. Calls come from the whole dose curve; as a rule, active = well fitted curve in the direction sought with a large enough effect; inconclusive = small, poorly fitted or top-dose-only effect, or effect the other way; inactive = no such curve, though single readings can be large or run the other way. Some of the results follow. Some compounds were tested as several samples or in several runs, with calls that do not always agree.
What follows are molecules tested against Cytochrome P450 2C19 (Homo sapiens) (UniProt P33261) (assay: Cytochrome panel assay with activity outcomes). Conditions: recombinant CYP, pro-luciferin dealkylation, luminescence, p450-cyp2c19; series mostly up to 57.1 µM.
Chain of Cytochrome P450 2C19 (Homo sapiens) (P33261 whole entry, looked up): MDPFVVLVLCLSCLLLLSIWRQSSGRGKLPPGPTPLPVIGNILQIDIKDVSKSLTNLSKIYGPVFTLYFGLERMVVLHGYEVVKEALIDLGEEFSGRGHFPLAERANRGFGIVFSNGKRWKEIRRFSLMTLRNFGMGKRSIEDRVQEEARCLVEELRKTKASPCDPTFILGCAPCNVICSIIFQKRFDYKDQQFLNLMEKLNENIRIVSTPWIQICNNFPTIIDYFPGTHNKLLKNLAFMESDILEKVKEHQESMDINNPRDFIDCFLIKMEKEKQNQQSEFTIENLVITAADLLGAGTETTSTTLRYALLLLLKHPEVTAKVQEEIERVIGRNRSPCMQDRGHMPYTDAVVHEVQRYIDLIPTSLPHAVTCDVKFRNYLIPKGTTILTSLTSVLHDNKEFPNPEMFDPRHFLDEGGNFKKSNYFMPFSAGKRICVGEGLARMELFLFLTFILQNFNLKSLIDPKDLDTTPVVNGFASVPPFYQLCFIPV
% is set by controls: 0 for no effect and ±100 for the full control effect.

Q: How did the AC50 turn out when `CCCCn1c(O)c(C=NCCN2CCCCC2)c(=O)[nH]c1=O` was run?
A: inactive

Q: For `NS(=O)(=O)c1cc([C@@]2(O)NC(=O)c3ccccc32)ccc1Cl`, which AC50 is on record?
A: inactive

Q: `CCNC(=O)O/N=C(\C)c1sc(-c2ccccc2)nc1C` was tested. Which AC50 did it give?
A: 11.2 µM (active)

Q: `CN1C(=O)c2ccccc2Sc2ccc(C(=O)N3CCC4(CC3)OCCO4)cc21` was tested. Which AC50 did it give?
A: inactive

Q: For `N[C@H](CP(=O)(O)O)C(=O)O`, which AC50 is on record?
A: inactive

Q: For `CC(C)CN1CCCC2(CCN(C(=O)c3ccncc3)CC2)C1`, which AC50 is on record?
A: inactive

Q: `C=C[C@H]1CN2CC[C@@H]1C[C@H]2[C@@H](O)c1ccnc2ccccc12` was tested. Which activity, negative = inhibition did it give?
A: -24.2% [at 25.6 µM] (inactive)

Q: How did the AC50 turn out when `COc1cc(C(=O)OC2C[C@H]3CC[C@@H](C2)N3C)ccc1O` (some centres not stated) was run?
A: inactive

Q: With `C[C@H](N)Cc1c[nH]c2ccc(OCc3cccs3)cc12` as the molecule, how does the AC50 read?
A: inactive

Q: Which AC50 does the source give for `Cc1ccccc1-c1nc(CS(=O)CC(=O)N2CCC3(CC2)OCCO3)c(C)o1` (configuration not stated) here?
A: 10 µM (active)

Q: `c1ccc(N2CCC3(CCNCC3)CC2)cc1` was tested. Which AC50 did it give?
A: inactive

Q: For `N[C@@H](Cc1cc(Br)c(O)c(Br)c1)C(=O)O`, which activity, negative = inhibition is on record?
A: 11.6% [at 11.4 µM] (inactive)

Q: For `C[C@@H](N)Cn1ccc2cc(F)c(Cl)cc21`, which AC50 is on record?
A: inactive

Q: `CN(C)c1ccc(NC(=O)CN2C(=O)CN=C(c3ccccc3)c3ccccc32)cc1` was tested. Which AC50 did it give?
A: 2.24 µM (active)

Q: Which AC50 does the source give for `CC[C@@H](CO)Nc1nc(NCc2ccccc2)c2ncn(C(C)C)c2n1` here?
A: inactive

Q: How did the AC50 turn out when `Cc1nc(N)sc1CCN` was run?
A: inactive

Q: `CP(=O)(O)C1=CCNCC1` was tested. Which AC50 did it give?
A: inactive

Q: `Oc1ccc2c3c1O[C@H]1c4oc5ccccc5c4C[C@]4(O)[C@H](C2)N(CC2CC2)CC[C@@]314` was tested. Which AC50 did it give?
A: inactive

Q: For `CC[C@H](C(=O)[C@H](C)[C@H](O)[C@H](C)CCc1ccc(C)c(O)c1C(=O)O)[C@H]1O[C@](CC)([C@@H]2CC[C@@](O)(CC)[C@H](C)O2)C[C@H]1C`, which AC50 is on record?
A: inactive

Q: `Clc1cccc(N2CCNCC2)c1` was tested. Which AC50 did it give?
A: inactive

Q: `C[C@H](c1ccccc1)N1CCN([C@@H](C)c2ccccc2)CC1` was tested. Which activity, negative = inhibition did it give?
A: -29.5% [at 11.4 µM] (inactive)

Q: How did the AC50 turn out when `O=C(Nc1ccccc1)N1CC[C@@]2(CCCN(C(=O)Oc3ccccc3)C2)C1` was run?
A: inactive

Q: `Oc1ccc2c3c1O[C@H]1c4c(c5ccccc5n4Cc4ccccc4)C[C@]4(O)[C@H](C2)N(CC2CC2)CC[C@@]314` was tested. Which AC50 did it give?
A: inactive

Q: `CCc1cc2c(nc1CC)CCN(CC/C(C)=N/OC)C2` was tested. Which activity, negative = inhibition did it give?
A: 6.29% [at 11.4 µM] (inactive)

Q: How did the AC50 turn out when `CC[N+](CC)(CCCNC1=CC(=O)C(NCCC[N+](CC)(CC)Cc2ccccc2)=CC1=O)Cc1ccccc1` was run?
A: inactive

Q: For `Cc1nc(-c2ccc(-c3ccc(C(=O)N4CCc5cc6c(cc54)C4(CCN(C)CC4)CO6)cc3)c(C)c2)no1`, which AC50 is on record?
A: inactive and 3.98 µM (active)

Q: Which AC50 does the source give for `C[C@]12CC[C@H](O)C[C@@H]1CC[C@H]1[C@H]2CC[C@]2(C)C(=O)CC[C@@H]12` here?
A: inactive

Q: `N#C/C(=C\c1ccc(O)c(O)c1)C(N)=S` was tested. Which AC50 did it give?
A: inactive and 25.1 µM (active)

Q: Which AC50 does the source give for `C[C@H]1CC[C@@]2(NC1)O[C@@H]1C[C@H]3[C@@H]4CC=C5C[C@@H](O)CC[C@]5(C)[C@@H]4CC[C@]3(C)[C@@H]1[C@@H]2C` here?
A: inactive

Q: How did the AC50 turn out when `N[C@H](CCl)C(=O)O` was run?
A: inactive

Q: For `COc1ccc(C[C@@H]2NC[C@H](O)[C@@H]2OC(C)=O)cc1`, which AC50 is on record?
A: inactive

Q: For `CCCC(=O)Nc1ccc(N2CCN(CC)CC2)c(Cl)c1`, which AC50 is on record?
A: inactive

Q: How did the AC50 turn out when `Cn1cc(C(=O)C(=O)N[C@H]2CN3CCC2CC3)c2ccccc21` was run?
A: inactive

Q: `CCOP(=O)(OCC)C(NC(C)=O)C(Cl)(Cl)Cl` (configuration not stated) was tested. Which AC50 did it give?
A: inactive

Q: With `O=C(O)[C@H]1CCN1` as the molecule, how does the AC50 read?
A: inactive

Q: How did the activity, negative = inhibition turn out when `NC(N)=NN=Cc1c(Cl)cccc1Cl` was run?
A: 27.6% [at 25.6 µM] (inactive)

Q: `Cc1c(OCC(F)(F)F)ccnc1CS(=O)c1nc2ccccc2[nH]1` (configuration not stated) was tested. Which AC50 did it give?
A: 0.1 µM (active)

Q: Which AC50 does the source give for `O=C(Nc1ccccc1)N1CCC2(CC1)CCN(C(=O)Oc1ccccc1)CC2` here?
A: inactive

Q: Which AC50 does the source give for `CCCCCCCCCOc1ccc2[nH]cc(CCN)c2c1` here?
A: 10 µM (active)

Q: How did the activity, negative = inhibition turn out when `N[C@H](Cc1c[nH]c2ccccc12)P(=O)(O)O` was run?
A: 13.8% [at 11.4 µM] (inactive)

Q: `Oc1ccc2c3c1O[C@@H]1c4[nH]c5c(c4C[C@@]4(O)[C@@H](C2)N(CC2CC2)CC[C@]314)C[C@]1(O)[C@@H]2Cc3ccc(O)c4c3[C@@]1(CCN2CC1CC1)[C@H]5O4` was tested. Which AC50 did it give?
A: inactive

Q: Which AC50 does the source give for `CC(=O)[C@@H]1CC[C@@H]2[C@@H]3CC=C4C[C@H](OS(=O)(=O)O)CC[C@@]4(C)[C@H]3CC[C@]21C` here?
A: inactive

Q: With `C/C(=N\OC(=O)NC(C)C)c1sc(-c2ccccc2)nc1C` as the molecule, how does the AC50 read?
A: 10 µM (active)

Q: How did the AC50 turn out when `CN=C(NC#N)NCCSCc1nc[nH]c1C` was run?
A: 31.6 µM (active)

Q: Which AC50 does the source give for `NC1=Nc2ccccc2Oc2ccccc21` here?
A: inactive

Q: For `C[C@@H](Cc1ccc(OCC(=O)O)cc1)NC[C@H](O)c1cccc(Cl)c1`, which AC50 is on record?
A: inactive and 5.01 µM (active)

Q: `CCCCc1ccc(C(=O)O)nc1` was tested. Which AC50 did it give?
A: inactive

Q: With `COc1ccc(C2SCC(=O)Nc3c2c(C)nn3-c2ccccc2)cc1OC` (configuration not stated) as the molecule, how does the AC50 read?
A: 10 µM (active)

Q: `CCCCN(CCCC)CCC(O)c1cc2c(Cl)cc(Cl)cc2c2cc(C(F)(F)F)ccc12` (configuration not stated) was tested. Which AC50 did it give?
A: inactive

Q: `O=C(c1ccco1)N1CCC[C@@]2(CCN(Cc3ccncc3)C2)C1` was tested. Which AC50 did it give?
A: 2.51 µM (active)

Q: `C[C@@H]1O[C@H](O[C@H]2C[C@@H](O)[C@@]3(CO)[C@H]4[C@@H](O)C[C@]5(C)[C@@H](C6=CC(=O)OC6)CC[C@]5(O)[C@H]4CC[C@]3(O)C2)[C@@H](O)[C@H](O)[C@@H]1O` was tested. Which activity, negative = inhibition did it give?
A: -10.4% [at 25.6 µM] (inactive)

Q: With `CC(C)(c1ccc(OC[C@@H]2CO2)cc1)c1ccc(OC[C@H]2CO2)cc1` as the molecule, how does the AC50 read?
A: inactive

Q: How did the AC50 turn out when `COc1cc([C@H]2c3cc4c(cc3[C@@H](O)[C@@H]3COC(=O)[C@H]23)OCO4)cc(OC)c1OC` was run?
A: 10 µM (active)

Q: `C[C@H](N)Cc1c[nH]c2ccc(O)cc12` was tested. Which AC50 did it give?
A: inactive

Q: `COc1cc(-c2ccc(=O)[nH]n2)ccc1OC(F)F` was tested. Which AC50 did it give?
A: 15.8 µM (active)

Q: How did the activity, negative = inhibition turn out when `NC[C@@H](Cc1ccccc1)P(=O)(O)O` was run?
A: -0.815% [at 11.4 µM] (inactive)

Q: With `CN1CCc2cc(O)cc3c2[C@H]1Cc1ccc(O)c(O)c1-3` as the molecule, how does the AC50 read?
A: inactive

Q: Which AC50 does the source give for `CC(C)CN1CCC2(CC1)CCN(C(=O)Oc1ccccc1)CC2` here?
A: inactive

Q: With `O=C(Oc1ccccc1)N1CCC2(CCN(Cc3ccncc3)CC2)CC1` as the molecule, how does the AC50 read?
A: inactive

Q: For `CCN(CC)c1ccc(/C=C2/C(=O)NC(=O)N(CC3CCCO3)C2=O)cc1` (configuration not stated), which AC50 is on record?
A: 7.08 µM (active)

Q: How did the AC50 turn out when `CC(C)C[C@H]1C(=O)N2CCC[C@@H]2[C@]2(O)O[C@](NC(=O)[C@H]3C=C4c5cccc6[nH]c(Br)c(c56)C[C@H]4N(C)C3)(C(C)C)C(=O)N12` was run?
A: inactive

Q: How did the AC50 turn out when `COCOc1ccc(Br)cc1C(=O)/C=C\c1ccc2c(c1)OCO2` was run?
A: 0.0631 µM (active)

— PubChem BioAssay AID1851 (National Center for Advancing Translational Sciences (NCATS), 2009)
